Assay results reported in PubChem BioAssay (NCI).
Several values for one entry are separate records, joined by “and”; a condition that tells them apart may be missing. Equal values may be shown once. This is part of a sample that, as a whole, favours compounds with a hit. Of some 79,000 tested, about 15% had one in any assay. Rule as the data show it: active = growth inhibition above about 70%; inactive = the rest.

What was measured:
[1] = NCI Yeast Anticancer Drug Screen. Data for the rad50 strain (AID 155);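 also: 0% = growth of vehicle-only cultures of the same strain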; conditions: S. cerevisiae rad50 strain growth inhibition, hits give high values; at 50.0 µM unless noted
Procedure, shortened: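 Growth of the mutant yeast was measured after compound exposure and referenced to vehicle-treated cultures.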

[2] = NCI Yeast Anticancer Drug Screen. Data for the mec2-1 strain (AID 157); conditions: S. cerevisiae mec2-1 strain, hits give high values; at 50.0 µM unless noted
Procedure, shortened: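 Yeast mec2-1 mutant treated with compound. Readout: growth inhibition vs vehicle controls.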

[3] = NCI Yeast Anticancer Drug Screen. Data for the sgs1 mgt1 strain (AID 161);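 also: 0% = growth of cultures given vehicle only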; conditions: S. cerevisiae sgs1 mgt1 strain, hits give high values; at 50.0 µM unless noted
Procedure, shortened: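 Inhibition of yeast growth, normalised to vehicle-treated controls, is reported for a strain bearing genetic alterations in DNA damage repair.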

[4] = NCI Yeast Anticancer Drug Screen. Data for the cln2 rad14 strain (AID 165);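 also: 0% = growth equal to vehicle treated cultures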; conditions: S. cerevisiae cln2 rad14 strain, hits give high values; at 50.0 µM unless noted
Procedure, shortened: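 cln2 rad14 yeast strain; compound exposure; growth inhibition read vs vehicle controls.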

[5] = NCI Yeast Anticancer Drug Screen. Data for the bub3 strain (AID 167); conditions: S. cerevisiae bub3 mutant strain, hits give high values; at 50.0 µM unless noted
Procedure, shortened: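 Whole-cell yeast assay. The mutant strain was incubated with compounds, and growth inhibition was determined by comparison with vehicle-treated cells.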

[6] = NCI Yeast Anticancer Drug Screen. Data for the mlh1 rad18 strain (AID 175); conditions: S. cerevisiae mlh1 rad18 strain growth inhibition, hits give high values; at 50.0 µM unless noted
Procedure, shortened: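 Yeast w/ defined DNA-repair lesions; compound exposure; growth vs vehicle controls → % inhibition.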

Measured: growth inhibition

Clc1ccccc1/C=N\N=C\c1ccco1
inactive: [1] 8.3% | [2] -14.1% | [3] -9.05% | [4] -40.4% | [5] -11.1% | [6] 14.4%

COc1cc(/C=N/NC(=O)c2ccccc2NC(=O)c2ccccc2)ccc1O
inactive: [1] 2.05% | [2] -13% | [3] 20.1% | [4] -32.5% | [5] 37.7% | [6] 30.9%

CN1C2=NCCN2C(=O)c2cc(Cl)ccc21
inactive: [1] 1.05% | [2] -21.9% | [3] 15.6% | [4] 8.65% | [5] 13.7% | [6] 9.9%

CCCOC(=O)C1C(c2ccc(OC)cc2)NC(c2ccc(OC)cc2)C(C(=O)OCCC)S1(=O)=O (stereo not given)
inactive: [1] -39.5% | [2] -2.8% | [3] -21.6% | [4] -5% | [5] -19.4% | [6] -14.3%

CSc1nc(NC2OC(COC(C)=O)C(OC(C)=O)C(OC(C)=O)C2OC(C)=O)c(N=CC=Nc2c(NC3OC(COC(C)=O)C(OC(C)=O)C(OC(C)=O)C3OC(C)=O)nc(SC)[nH]c2=O)c(=O)[nH]1 (stereo not given)
inactive: [1] -13.8% | [2] -17.7% | [3] -13.8% | [4] -17.7% | [5] 6.6% | [6] 5.75%

Clc1ccc(Oc2ncnc3nc[nH]c23)cc1
inactive: [1] 3.6% | [2] 5.75% | [3] 2.85% | [4] -1.35% | [5] -1.5% | [6] 23.5%

C=C(C)C1CCC2(C)CCC(=O)C(C)=C2C1 (stereo not given)
inactive: [1] 3.15% | [2] 1.35% | [3] -5.75% | [4] -19.7% | [5] -6.1% | [6] -4.15%

N#Cc1ccc(Nc2cnc3cc(N)ccc3n2)cc1
inactive: [1] 38.6% | [2] -10.2% | [3] 13.6% | [4] 18% | [5] 12.8% | [6] 34.6%

c1cncc(C2c3[nH]c4ccccc4c3CCN2CCCN2CCCCC2)c1 (stereo not given)
inactive: [1] -5.2% | [2] -36.7% | [3] 2.3% | [4] 10.7% | [5] -9.55% | [6] -0.5%

O=C1OCC/C1=C\c1ccc2c(c1)OCO2
inactive: [1] 40.4% | [2] -26.5% | [3] 20% | [4] -2.85% | [5] -10.2% | [6] -2.4%

C(=N\N1CN(/N=C/c2ccccc2)C(c2ccccc2)C1c1ccccc1)/c1ccccc1 (stereo not given)
inactive: [1] -6.2% | [2] -3.15% | [3] 4.5% | [4] 7.35% | [5] -1.65% | [6] 7.05%

COc1ccc(Nc2nc3ccccc3nc2-c2cccs2)cc1OC
inactive: [1] -5.8% | [2] -2% | [3] 13.9% | [4] 9.3% | [5] -0.7% | [6] -23.4%

COc1ccccc1-n1c(=O)c(N=Nc2ccc(Br)cc2)c(O)n(-c2ccccc2C)c1=S
inactive: [1] 49.1% | [2] 0.85% | [3] 44.7% | [4] -11.1% | [5] -2.45% | [6] 17.6%

O=C(c1ccc(-c2ccccc2)cc1)C(O)c1ccc(-c2ccccc2)cc1 (stereo not given)
inactive: [1] 7.55% | [2] 0.4% | [3] 2.65% | [4] -5.35% | [5] 1.2% | [6] 4.65%

CCOC(=O)c1c[nH]n(-c2ccccc2)c1=O
inactive: [1] 9.65% | [2] -3.95% | [3] -4.75% | [4] -3.15% | [5] -2.7% | [6] 12.6%

CC(=O)Oc1ccc(N2CC=C(c3ccccc3)CC2)cc1
inactive: [1] -6.7% | [2] -13.5% | [3] -9.75% | [4] -8.35% | [5] -9.45% | [6] -4.45%

CCCSc1nn2cc(NC(=O)OC)nc2s1
inactive: [1] -13.5% | [2] -8.7% | [3] -3.75% | [4] -24.5% | [5] 7.05% | [6] -6.5%

CCOC(=O)Cc1nc(/C(C#N)=C/c2ccco2)[nH]c(=O)c1C#N
inactive: [1] 2.4% | [2] 7.8% | [3] 30.9% | [4] 34.2% | [5] 8.15% | [6] 39.6%

N#C/C(=C\c1c[nH]c2ccccc12)C(N)=O
inactive: [1] 13.6% and 2.05% | [2] 5.15% and -7.45% | [3] 7.3% | [4] 18.8% | [5] -7.3% | [6] 22.5% and 5.8%

CN(C)N1C(=O)S/C(=C\c2ccc([N+](=O)[O-])cc2)C1=O
inactive: [1] -24.4% | [2] -14.3% | [3] 1.15% | [4] 6.3% | [5] -4.1% | [6] -16.2%
